Measured values reported in PubChem BioAssay (Tox21).
Values joined by “and” are separate entries in the source; they are usually repeats but may differ in a detail not shown here. Identical values can stand only once. Records with an inconclusive call do not appear. A call without a number means that no potency is given here. A structure can be active in one record and inactive in another. Active and inactive are the calls of the source. Unless noted, calls follow the shape of the dose curve; as a rule, active = well fitted curve in the direction sought with a large enough effect in the repeat runs; inconclusive = weak or mixed curves; inactive = no such curve, though single readings can be large; an effect the other way counts as inactive or inconclusive.

Tests used:
[1] = qHTS assay to identify small molecule agonists of the hypoxia (HIF-1) signaling pathway - cell viability counter screen (AID 1224844; calls by dose curve; also: nearly all actives have a fitted effect of over 50% in size)
Procedure, shortened: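 HRE-bla ME-180; 0.5% dFBS; cpd 17 h, 37C, 5% CO2; CellTiter-Glo lum., 30 min RT, post-FRET read, same wells.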

[2] = qHTS assay to identify small molecule agonists of H2AX (AID 1224845; active = well fitted activation curve with a large enough effect in the signal ratio in the repeat runs, not every such curve was filed as active; the % refers to the signal ratio)
Procedure, shortened: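 Wild-type CHO-K1 cells, plated overnight, exposed 3hr at 37C to 15 concentrations (0.76% DMSO final). Lysed, then HTRF anti-pH2AX (S139) cryptate and anti-H2AX-d2 antibodies, 24 hr room temperature; 665/620 nm emission read.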

[3] = qHTS assay to identify small molecule agonists of the hypoxia (HIF-1) signaling pathway (AID 1224846; active = well fitted activation curve with a large enough effect in the signal ratio in the repeat runs, not every such curve was filed as active; the % refers to the signal ratio)
Procedure, shortened: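 Reporter induction in HRE-bla ME-180 cells is taken as agonism: cells sit 5 hrs after plating, receive compounds or DMSO only, incubate 17 hrs at 37C under 5% CO2, and are loaded with CCF4-AM for beta-lactamase FRET measurement.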

[4] = qHTS assay to identify small molecule agonists of H2AX - cell viability counter screen (AID 1224847; calls by dose curve; also: top concentration of the series differs between compounds; nearly all actives have a fitted effect of over 30% in size)
Procedure, shortened: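 After overnight plating of 1000 CHO-K1 cells per well, a 15-concentration compound series was applied for 3 hr at 37C. Luminescence from CellTiter-Glo, read following 30 min at room temperature, reflected cell viability.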

[5] = qHTS RealTime-Glo MT Cell Viability Assay in HepG2 cells - 24 hour (AID 1224867); also: nearly all actives have a fitted effect of over 50% in size
Procedure, shortened: (§1)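 Viability was tracked continuously by NanoLuc luminescence from prosubstrate reduced by living HepG2 cells, at successive time points over 40 h of compound exposure. Cells with reagent were preincubated 5 h at 37 °C before compound addition.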

[6] = qHTS RealTime-Glo MT Cell Viability Assay in HepG2 cells - 40 hour (AID 1224870); also: nearly all actives have a fitted effect of over 50% in size
Procedure, shortened: (§2)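 HepG2 cells (600/well) mixed with RealTime-Glo MT reagent, settled 5 h at 37 C/5% CO2 before compound addition. Nonlytic NanoLuc luminescence from viable-cell prosubstrate reduction read repeatedly during 40 h treatment at 37 C.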

[7] = A CellTox Green Cytotoxicity Assay to monitor cytotoxicity in HEK293 cells - 40 hour (AID 1224871); also: nearly all actives have a fitted effect of over 45% in size
Procedure, shortened: (§3)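 Tox21 screen in HEK293: membrane-impermeant cyanine dye fluoresces on binding dead-cell DNA; compound pinned 5 h post-seeding, plates held at 37 C, signal read repeatedly through 40 h.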

[8] = qHTS RealTime-Glo MT Cell Viability Assay in HEK293 cells - 16 hour (AID 1224872); also: nearly all actives have a fitted effect of over 50% in size; also: potency is read from the fitted curve at half-maximal effect
Procedure, shortened: (§4)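 Viability tracked continuously by luminescence as live cells reduce a prosubstrate for NanoLuc; HEK293 cells preincubated 5 h, compound-treated at 37 C, and read at 0, 8, 16, 24, 32 and 40 h.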

[9] = qHTS RealTime-Glo MT Cell Viability Assay in HepG2 cells - 8 hour (AID 1224873); also: nearly all actives have a fitted effect of over 55% in size
Procedure, shortened: as §2

[10] = qHTS RealTime-Glo MT Cell Viability Assay in HEK293 cells - 40 hour (AID 1224874); details: RealTime-Glo luminescence; max response: stronger effect = lower value; also: nearly all actives have a fitted effect of over 50% in size; also: potency is read from the fitted curve at half-maximal effect
Procedure, shortened: (§5)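 HEK293 + NanoLuc + prosubstrate, 600 cells/well; 5 h, 37 C/5% CO2; compound 23 nL in DMSO by pintool; 37 C; luminescence read at 0, 8, 16, 24, 32 and 40 h time points.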

[11] = A CellTox Green Cytotoxicity Assay to monitor cytotoxicity in HEK293 cells - 24 hour (AID 1224875); also: series mostly up to about 77 µM; nearly all actives have a fitted effect of over 45% in size
Procedure, shortened: as §3

[12] = A CellTox Green Cytotoxicity Assay to monitor cytotoxicity in HepG2 cells - 16 hour (AID 1224876); also: nearly all actives have a fitted effect of over 45% in size
Procedure, shortened: (§6)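 Measurements at 0, 8, 16, 24, 32 and 40 h of treatment captured CellTox Green fluorescence in HepG2 cells that had been co-plated with reagent and preincubated 5 h at 37 C/5% CO2.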

[13] = qHTS RealTime-Glo MT Cell Viability Assay in HepG2 cells - 32 hour (AID 1224877); also: nearly all actives have a fitted effect of over 55% in size
Procedure, shortened: as §1

[14] = A CellTox Green Cytotoxicity Assay to monitor cytotoxicity in HepG2 cells - 24 hour (AID 1224878); also: nearly all actives have a fitted effect of over 45% in size
Procedure, shortened: as §6

[15] = A CellTox Green Cytotoxicity Assay to monitor cytotoxicity in HepG2 cells - 40 hour (AID 1224879); also: nearly all actives have a fitted effect of over 40% in size
Procedure, shortened: as §6

[16] = qHTS RealTime-Glo MT Cell Viability Assay in HEK293 cells - 0 hour (AID 1224880)
Procedure, shortened: as §5

[17] = A CellTox Green Cytotoxicity Assay to monitor cytotoxicity in HEK293 cells - 32 hour (AID 1224881); also: nearly all actives have a fitted effect of over 40% in size
Procedure, shortened: as §3

[18] = qHTS RealTime-Glo MT Cell Viability Assay in HEK293 cells - 32 hour (AID 1224868)
Procedure, shortened: as §4

[19] = A CellTox Green Cytotoxicity Assay to monitor cytotoxicity in HEK293 cells - 0 hour (AID 1224869); also: nearly all actives have a fitted effect of over 50% in size
Procedure, shortened: as §3

| SMILES | outcome [1] | outcome [2] | outcome [3] | outcome [4] | Potency [5] | outcome [6] | Potency [7] | Potency [8] | Potency [9] | max response [10] | Potency [11] | outcome [12] | outcome [13] | Potency [14] | Potency [15] | outcome [16] | Potency [17] | Potency [18] | outcome [19] | Potency [10] |
| --- | --- | --- | --- | --- | --- | --- | --- | --- | --- | --- | --- | --- | --- | --- | --- | --- | --- | --- | --- | --- |
| C=C(C)[C@H]1CC=C(C)C(=O)C1 | inactive | inactive | inactive | inactive | inactive | inactive | inactive | inactive | inactive | -1.87% (inactive) and 0.747% (inactive) | inactive | inactive | inactive | inactive | inactive | inactive | inactive |  |  |  |
| COc1ccc(CCC(C)=O)cc1 | inactive | inactive | inactive | inactive | inactive | inactive | inactive | inactive | inactive | 7.39% (inactive) and 0.508% (inactive) | inactive | inactive | inactive | inactive |  | inactive | inactive | inactive | inactive |  |
| CC(C)=CCl | inactive | inactive | inactive | inactive | inactive | inactive | inactive | inactive | inactive | 8.16% (inactive) and 2.09% (inactive) | inactive | inactive | inactive | inactive | inactive | inactive | inactive | inactive | inactive |  |
| CC(=O)OCc1ccccc1 | inactive | inactive | inactive | inactive | inactive | inactive | inactive | inactive | inactive | -41.8% (inactive) and -21% (inactive) | inactive | inactive | inactive | inactive |  | inactive | inactive |  | inactive |  |
| C[Si]1(C)O[Si](C)(C)O[Si](C)(C)O[Si](C)(C)O1 | inactive | inactive | inactive | inactive | inactive | inactive | inactive | inactive | inactive | 3.24% (inactive) and 9.03% (inactive) | inactive | inactive | inactive | inactive |  | inactive | inactive |  | inactive |  |
| CCCCCCC=O | inactive | inactive | inactive | inactive | inactive | inactive | inactive | inactive | inactive | 0.391% (inactive) and 24.5% (inactive) | inactive | inactive | inactive | inactive | inactive | inactive | inactive |  |  |  |
| C=CC(C)CCCC(C)(C)O (stereo not given) | inactive | inactive | inactive | inactive | inactive | inactive | inactive | inactive | inactive | 5.11% (inactive) and 3.85% (inactive) | inactive | inactive | inactive | inactive |  | inactive | inactive | inactive | inactive |  |
| O=C(O)c1ccc(S(=O)(=O)N(Cl)Cl)cc1 | inactive | inactive | inactive | inactive | inactive | inactive | inactive | 49.3 µM (active) and inactive | inactive | 0.122% (inactive) | inactive | inactive | inactive | inactive |  | inactive | inactive |  |  | 43.9 µM (active) |
| O=C(O)c1ccccc1C(=O)O | inactive | inactive | inactive | inactive | inactive | inactive | inactive | inactive | inactive | -5.44% (inactive) and 3.46% (inactive) | inactive | inactive | inactive | inactive | inactive | inactive | inactive | inactive | inactive |  |
| CN(C)c1ccc(O)c2c1C[C@H]1C[C@H]3[C@H](N(C)C)C(=O)C(C(N)=O)=C(O)[C@@]3(O)C(=O)C1=C2O | inactive | inactive | inactive | inactive | inactive | inactive | inactive | inactive | inactive | -2.64% (inactive) and -1.12% (inactive) | inactive | inactive | inactive | inactive | inactive | inactive | inactive |  |  |  |
| CC(=O)c1ccc(O)cc1 | inactive | inactive | inactive | inactive | inactive | inactive | inactive | inactive | inactive | 0.924% (inactive) and -3% (inactive) | inactive | inactive | inactive | inactive |  | inactive | inactive |  | inactive |  |
| CC(C)OP(=O)(CP(=O)(OC(C)C)OC(C)C)OC(C)C | inactive | inactive | inactive | inactive | inactive | inactive | inactive | inactive | inactive | 4.3% (inactive) and 0.573% (inactive) | inactive | inactive | inactive | inactive |  | inactive | inactive | inactive |  |  |
| OC1C(O)C(O)C(O)C(O)C1O (stereo not given) | inactive | inactive | inactive | inactive | inactive | inactive | inactive | inactive | inactive | 9.45% (inactive) and 0% (inactive) | inactive | inactive | inactive | inactive | inactive | inactive | inactive |  | inactive |  |
| CC1(C)OC[C@@H]2O[C@@]3(C(=O)O)OC(C)(C)O[C@H]3[C@@H]2O1 | inactive | inactive | inactive | inactive | inactive | inactive | inactive | inactive | inactive | -6.82% (inactive) and 4.68% (inactive) | inactive | inactive | inactive | inactive |  | inactive | inactive |  | inactive |  |
